# From PubChem BioAssay (EPA / NIEHS)
# Records with an inconclusive call do not appear. Calls of active or inactive are those of the source. The calls were made as follows, unless noted: active = hit-call score of the fitted dose curve at least 0.9, where 1 is the maximum; inconclusive = response in the unintended direction; inactive = score below 0.9.
# Columns and labels:
# [1] = target: human Peripheral-type Benzodiazepine Receptor (PBR), TSPO (gene 706) (UniProt P30536); assay: NVS_MP_hPBR: NovaScreen (NVS) Membrane Protein Assay for human Peripheral-type Benzodiazepine Receptor (PBR) (AID 2283331);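 also: hits reduce radioligand binding relative to DMSO baseline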
# Chain of human Peripheral-type Benzodiazepine Receptor (PBR), TSPO (gene 706) (P30536 whole entry, looked up): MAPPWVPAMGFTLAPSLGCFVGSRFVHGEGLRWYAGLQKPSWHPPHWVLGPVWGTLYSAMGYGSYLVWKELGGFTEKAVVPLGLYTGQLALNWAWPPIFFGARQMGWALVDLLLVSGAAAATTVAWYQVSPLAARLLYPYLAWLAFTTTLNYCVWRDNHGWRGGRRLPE
# In short: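 Cell-free binding to human colonic membrane preparations measured by filter-based scintillation counting after 1 h. Compounds first run at 25 uM in duplicate, then concentration series for actives; signal loss against DMSO baseline.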
# [2] = target: rat Peripheral-type Benzodiazepine Receptor (PBR), Tspo (gene 24230) (UniProt P16257); assay: NVS_MP_rPBR: NovaScreen (NVS) Membrane Protein Assay for rat Peripheral-type Benzodiazepine Receptor (PBR) (AID 2283335)
# Chain of rat Peripheral-type Benzodiazepine Receptor (PBR), Tspo (gene 24230) (P16257 whole entry, looked up): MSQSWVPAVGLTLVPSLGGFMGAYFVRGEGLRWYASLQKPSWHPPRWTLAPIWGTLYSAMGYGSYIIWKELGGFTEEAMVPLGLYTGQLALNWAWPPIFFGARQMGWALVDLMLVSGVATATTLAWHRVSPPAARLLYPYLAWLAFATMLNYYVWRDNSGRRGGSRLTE
# In short: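 Competitive displacement of specific radioligand from rat kidney membrane PBR, read by filtration and scintillation after 1 h. Compounds first tested at 25 uM in duplicate, then in concentration series; signal loss relative to DMSO.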
# [3] = target: rat Oxytocin Receptor (OXT), Oxtr (gene 25342) (UniProt P70536); assay: NVS_GPCR_rOXT: NovaScreen (NVS) G Protein-Coupled Receptor Assay for rat Oxytocin Receptor (OXT) (AID 2283330)
# Chain of rat Oxytocin Receptor (OXT), Oxtr (gene 25342) (P70536 whole entry, looked up): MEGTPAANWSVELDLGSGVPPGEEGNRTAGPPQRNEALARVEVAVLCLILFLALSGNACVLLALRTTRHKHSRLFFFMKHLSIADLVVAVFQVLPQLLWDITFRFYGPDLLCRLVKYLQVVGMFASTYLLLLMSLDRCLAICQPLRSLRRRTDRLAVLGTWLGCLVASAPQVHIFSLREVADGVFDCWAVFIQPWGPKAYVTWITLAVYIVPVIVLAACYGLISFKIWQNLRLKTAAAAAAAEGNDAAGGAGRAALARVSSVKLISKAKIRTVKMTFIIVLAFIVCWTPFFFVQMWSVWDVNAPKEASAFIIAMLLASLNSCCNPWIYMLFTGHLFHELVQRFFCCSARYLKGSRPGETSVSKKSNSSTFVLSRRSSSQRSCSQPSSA
# In short: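 Binding to rat uterine membrane receptor was followed by scintillation counting of filter-trapped radioligand after 1 h. A 25 uM duplicate single-point screen preceded concentration series with a top of 50 uM. Signal loss was analysed relative to DMSO.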
# [4] = NVS_IC_rCaBTZCHL: NovaScreen (NVS) Ion Channel Assay for Calcium Channel, Type L, Benzothiazepine Site (CaBTZCHL) (AID 2283337)
# In short: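 Rat cortical membrane preparation incubated 1.5 h with compound and benzothiazepine-site radioligand; loss of filter-bound counts versus DMSO marks displacement. Initial duplicate testing at 25 uM, actives followed up in concentration series.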
# [5] = target: human Androgen Receptor (AR), AR (gene 367) (UniProt P10275); assay: NVS_NR_hAR: NovaScreen (NVS) Nuclear Receptor Binding Assay for human Androgen Receptor (AR) (AID 2283332)
# Chain of human Androgen Receptor (AR), AR (gene 367) (P10275 whole entry, looked up): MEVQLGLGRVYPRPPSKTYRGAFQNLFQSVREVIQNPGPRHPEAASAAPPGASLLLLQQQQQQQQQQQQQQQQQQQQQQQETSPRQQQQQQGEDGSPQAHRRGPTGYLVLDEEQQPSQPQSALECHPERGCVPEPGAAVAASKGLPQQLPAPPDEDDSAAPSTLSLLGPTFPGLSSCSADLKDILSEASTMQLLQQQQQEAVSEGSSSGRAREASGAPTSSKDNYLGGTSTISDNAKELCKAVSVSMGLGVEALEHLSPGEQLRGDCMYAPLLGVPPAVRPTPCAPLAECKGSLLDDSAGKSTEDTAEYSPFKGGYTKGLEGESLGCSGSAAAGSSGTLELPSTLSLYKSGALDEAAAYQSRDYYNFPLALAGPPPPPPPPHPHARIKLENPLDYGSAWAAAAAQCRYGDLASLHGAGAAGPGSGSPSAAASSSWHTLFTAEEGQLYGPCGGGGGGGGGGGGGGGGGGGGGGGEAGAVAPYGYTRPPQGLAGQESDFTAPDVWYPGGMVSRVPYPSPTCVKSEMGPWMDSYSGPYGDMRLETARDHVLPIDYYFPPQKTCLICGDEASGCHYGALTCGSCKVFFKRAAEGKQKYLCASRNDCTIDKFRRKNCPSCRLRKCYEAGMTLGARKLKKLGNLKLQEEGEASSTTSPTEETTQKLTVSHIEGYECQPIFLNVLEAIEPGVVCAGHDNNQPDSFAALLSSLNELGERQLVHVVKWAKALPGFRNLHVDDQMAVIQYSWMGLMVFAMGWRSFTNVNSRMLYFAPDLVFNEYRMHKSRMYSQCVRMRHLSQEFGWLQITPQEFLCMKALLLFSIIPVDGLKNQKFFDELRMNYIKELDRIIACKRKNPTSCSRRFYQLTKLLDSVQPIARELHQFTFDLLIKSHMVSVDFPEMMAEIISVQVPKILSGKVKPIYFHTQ
# In short: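 Radioligand competitive binding, scintillation read-out, in cell-free extract from LnCAP, measured 20 h after dosing. Screened first in duplicate at 25 uM, then concentration series for actives; activity fitted against DMSO.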
# [6] = target: Glutamate receptor ionotropic, kainate 1 (Rattus norvegicus) (UniProt P22756); assay: NVS_IC_rKAR: NovaScreen (NVS) Ion Channel Assay for rat Kainic Acid Receptors (KAR) (AID 2283334; active = hit-call score of the fitted dose curve at least 0.9, where 1 is the maximum; inactive = score below 0.9)
# Chain of Glutamate receptor ionotropic, kainate 1 (Rattus norvegicus) (P22756 whole entry, looked up): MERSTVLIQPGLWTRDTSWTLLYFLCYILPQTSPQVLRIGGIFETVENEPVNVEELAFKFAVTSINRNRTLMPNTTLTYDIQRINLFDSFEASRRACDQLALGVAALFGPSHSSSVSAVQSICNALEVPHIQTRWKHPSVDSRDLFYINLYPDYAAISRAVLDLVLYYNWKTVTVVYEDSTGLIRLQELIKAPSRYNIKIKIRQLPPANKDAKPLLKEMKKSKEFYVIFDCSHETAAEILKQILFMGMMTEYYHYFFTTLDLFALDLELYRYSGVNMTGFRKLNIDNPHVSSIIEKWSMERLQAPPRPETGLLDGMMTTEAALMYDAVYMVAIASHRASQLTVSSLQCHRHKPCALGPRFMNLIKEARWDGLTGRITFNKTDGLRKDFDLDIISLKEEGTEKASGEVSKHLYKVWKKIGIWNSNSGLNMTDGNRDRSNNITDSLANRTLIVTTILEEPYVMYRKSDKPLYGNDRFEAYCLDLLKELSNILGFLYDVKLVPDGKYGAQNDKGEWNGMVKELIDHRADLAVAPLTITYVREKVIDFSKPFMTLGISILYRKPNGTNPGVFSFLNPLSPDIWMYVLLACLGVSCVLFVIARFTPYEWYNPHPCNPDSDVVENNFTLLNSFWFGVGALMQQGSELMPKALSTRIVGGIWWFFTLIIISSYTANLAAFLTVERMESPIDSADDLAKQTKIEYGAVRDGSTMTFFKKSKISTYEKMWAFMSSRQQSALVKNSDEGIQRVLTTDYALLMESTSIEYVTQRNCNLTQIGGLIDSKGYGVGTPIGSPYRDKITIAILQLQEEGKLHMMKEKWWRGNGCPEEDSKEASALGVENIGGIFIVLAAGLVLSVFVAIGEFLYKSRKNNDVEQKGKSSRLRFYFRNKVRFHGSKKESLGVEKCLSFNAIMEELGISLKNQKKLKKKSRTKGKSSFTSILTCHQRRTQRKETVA
# Method: NVS_IC_rKAR is a biochemical, single-readout assay that uses extracted gene-proteins from Rat forebrain membranes in a tissue-based cell-free assay. Measurements were taken 1 hour after chemical dosing in a 48-well plate.NVS_IC_rKAR is one of one assay component(s) measured or calculated from the NVS_IC_rKAR assay. It is designed to make measurements of radioligand binding, a form of binding reporter, as detected with scintillation counting signals by Filter-based radiodetection technology.Data from the assay component NVS_IC_rKAR was analyzed into 1 assay endpoint. This assay endpoint, NVS_IC_rKAR, was analyzed in the positive analysis fitting direction relative to DMSO as the negative control and baseline of activity. […] Furthermore, this assay endpoint can be referred to as a primary readout, because the performed assay has only produced 1 assay endpoint. […]
# Binding assays used specific radioligands (tritiated, iodinated) with non-radioactive competitive displacement ligands in agonist or antagonist protocols (as indicated) and various reference compounds and inhibitors to titrate specific binding to receptors and transporters. Most enzyme assays (CYPs, kinases, phosphatases, proteases, HDACs) used recombinant protein and specific substrates (fluorescence mostly, some colorimetric and radioactive) and inhibitors, followed by a biochemical separation of substrate and product. […]
# [7] = target: Voltage-gated inwardly rectifying potassium channel KCNH2 (Homo sapiens) (UniProt Q12809); assay: NVS_IC_hKhERGCh: NovaScreen (NVS) Ion Channel Assay for human Potassium Channel ERG (KhERGCh) (AID 2283333)
# Chain of Voltage-gated inwardly rectifying potassium channel KCNH2 (Homo sapiens) (Q12809 whole entry, looked up): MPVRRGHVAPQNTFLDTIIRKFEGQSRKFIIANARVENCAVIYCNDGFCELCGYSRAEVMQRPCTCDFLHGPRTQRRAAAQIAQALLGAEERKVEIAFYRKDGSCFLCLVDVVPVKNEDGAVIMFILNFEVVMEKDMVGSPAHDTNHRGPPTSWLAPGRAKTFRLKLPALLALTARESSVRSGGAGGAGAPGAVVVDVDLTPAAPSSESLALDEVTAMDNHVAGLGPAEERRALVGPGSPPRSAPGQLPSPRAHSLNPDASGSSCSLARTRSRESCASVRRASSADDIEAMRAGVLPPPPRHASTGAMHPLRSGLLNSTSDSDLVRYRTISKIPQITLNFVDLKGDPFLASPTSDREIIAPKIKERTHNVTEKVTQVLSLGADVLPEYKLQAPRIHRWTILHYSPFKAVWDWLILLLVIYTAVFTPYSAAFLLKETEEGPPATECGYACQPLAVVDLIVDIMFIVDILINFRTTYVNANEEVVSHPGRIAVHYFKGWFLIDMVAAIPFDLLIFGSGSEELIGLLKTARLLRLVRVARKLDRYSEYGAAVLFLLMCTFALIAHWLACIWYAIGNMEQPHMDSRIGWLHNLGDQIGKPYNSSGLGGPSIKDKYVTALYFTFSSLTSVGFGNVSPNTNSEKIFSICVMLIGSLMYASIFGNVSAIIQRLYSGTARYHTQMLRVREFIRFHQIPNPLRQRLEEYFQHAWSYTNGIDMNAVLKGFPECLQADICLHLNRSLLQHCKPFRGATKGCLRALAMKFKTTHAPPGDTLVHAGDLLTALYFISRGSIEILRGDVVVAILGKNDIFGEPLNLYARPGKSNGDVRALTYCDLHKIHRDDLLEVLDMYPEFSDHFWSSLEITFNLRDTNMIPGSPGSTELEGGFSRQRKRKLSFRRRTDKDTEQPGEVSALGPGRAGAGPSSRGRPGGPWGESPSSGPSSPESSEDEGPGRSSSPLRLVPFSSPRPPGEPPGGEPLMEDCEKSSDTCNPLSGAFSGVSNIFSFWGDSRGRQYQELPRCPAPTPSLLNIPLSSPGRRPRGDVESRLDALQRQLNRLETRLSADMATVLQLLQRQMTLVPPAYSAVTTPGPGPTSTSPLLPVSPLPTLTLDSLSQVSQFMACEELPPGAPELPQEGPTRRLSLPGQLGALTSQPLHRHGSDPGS
# In short: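 Membranes from CHO cells expressing human ERG; displacement of radioligand measured by filtration and scintillation after 0.75 h. Single-concentration duplicate screen at 25 uM, then concentration-response for actives; DMSO baseline.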
# [8] = target: rat Glutamate, NMDA Agonist Site (GluNMDA), Grin1 (gene 24408) (UniProt P35439); assay: NVS_LGIC_rGluNMDA_Agonist: NovaScreen (NVS) Ligand-Gated Ion Channel Assay for rat Glutamate, NMDA Agonist Site (GluNMDA) (AID 2283327)
# In short: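 Radioligand displacement at the agonist site on rat forebrain membrane preparations, read by filter scintillation after 1 h. Chemicals were first run at 25 uM in duplicate; those passing threshold were titrated to a 50 uM maximum.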
# [9] = target: rat Gamma-Aminobutyric Acid Type A Receptor BDZ, alpha 6 site (GABARa6), Gabra6 (gene 29708) (UniProt P30191); assay: NVS_LGIC_rGABARa6: NovaScreen (NVS) Ligand-Gated Ion Channel Assay for rat Gamma-Aminobutyric Acid Type A Receptor BDZ, alpha 6 site (GABARa6) (AID 2283339)
# Chain of rat Gamma-Aminobutyric Acid Type A Receptor BDZ, alpha 6 site (GABARa6), Gabra6 (gene 29708) (P30191 whole entry, looked up): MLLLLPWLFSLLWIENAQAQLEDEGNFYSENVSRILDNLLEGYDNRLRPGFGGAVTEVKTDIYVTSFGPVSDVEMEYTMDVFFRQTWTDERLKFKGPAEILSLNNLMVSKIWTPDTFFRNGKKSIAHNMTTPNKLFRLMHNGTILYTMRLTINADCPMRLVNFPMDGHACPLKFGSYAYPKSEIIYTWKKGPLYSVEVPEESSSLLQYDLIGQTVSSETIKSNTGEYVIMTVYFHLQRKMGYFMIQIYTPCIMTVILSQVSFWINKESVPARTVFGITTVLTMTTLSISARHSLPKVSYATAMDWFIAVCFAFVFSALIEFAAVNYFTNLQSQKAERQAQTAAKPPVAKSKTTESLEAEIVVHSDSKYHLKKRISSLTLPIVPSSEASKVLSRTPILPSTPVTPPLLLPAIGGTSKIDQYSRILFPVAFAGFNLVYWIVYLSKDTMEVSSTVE
# In short: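 Actives from a 25 uM duplicate screen were retested in concentration series (max 50 uM). Specific radioligand displacement from rat cerebellar membranes was counted by filter-based scintillation at 1 h; DMSO served as baseline.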
# [10] = target: Small conductance calcium-activated potassium channel protein 1 (Rattus norvegicus) (UniProt P70606); assay: NVS_IC_rKCaCh: NovaScreen (NVS) Ion Channel Assay for rat Potassium Channel, Ca2+ Act., VI (KCaCh) (AID 2283336)
# Chain of Small conductance calcium-activated potassium channel protein 1 (Rattus norvegicus) (P70606 whole entry, looked up): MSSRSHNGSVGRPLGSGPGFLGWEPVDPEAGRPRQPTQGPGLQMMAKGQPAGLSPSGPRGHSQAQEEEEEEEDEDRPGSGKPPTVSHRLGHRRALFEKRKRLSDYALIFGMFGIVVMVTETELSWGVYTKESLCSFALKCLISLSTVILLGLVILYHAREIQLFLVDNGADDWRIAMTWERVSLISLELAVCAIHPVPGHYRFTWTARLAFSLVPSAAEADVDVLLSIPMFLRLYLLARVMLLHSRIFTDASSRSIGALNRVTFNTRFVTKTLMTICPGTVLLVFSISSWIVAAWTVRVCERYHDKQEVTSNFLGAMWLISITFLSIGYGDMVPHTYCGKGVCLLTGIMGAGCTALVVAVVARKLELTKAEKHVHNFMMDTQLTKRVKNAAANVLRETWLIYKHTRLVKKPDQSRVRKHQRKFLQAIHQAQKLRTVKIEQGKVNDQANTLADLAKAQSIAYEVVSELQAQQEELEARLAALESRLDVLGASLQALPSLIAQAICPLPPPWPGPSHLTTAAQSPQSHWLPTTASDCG
# In short: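 Filter-based scintillation counting of radioligand bound to rat forebrain membrane preparations, measured 1 h after compound addition. Primary screen used 25 uM in duplicate, with concentration-response follow-up; signal decrease relative to DMSO marks activity.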
smiles,measurement,setting,value
CCCCN(CC)c1c([N+](=O)[O-])cc(C(F)(F)F)cc1[N+](=O)[O-],outcome,[1],inactive
same,outcome,[2],inactive
CSc1nnc(C(C)(C)C)c(=O)n1N,outcome,[3],inactive
same,outcome,[4],inactive
CCCSP(=O)(OCC)SCCC,AC50,[1],17.7 µM (active)
same,outcome,[5],inactive
same,AC50,[2],11.5 µM (active)
C=C(C)[C@H]1Cc2c(ccc3c2O[C@@H]2COc4cc(OC)c(OC)cc4[C@@H]2C3=O)O1,outcome,[1],inactive
same,outcome,[5],inactive
same,AC50,[2],4.23 µM (active)
CC(COc1ccc(Oc2ccccc2)cc1)Oc1ccccn1 (configuration not stated),outcome,[1],inactive
same,outcome,[2],inactive
CC(C)[C@H](C(=O)O[C@H](C#N)c1cccc(Oc2ccccc2)c1)c1ccc(Cl)cc1,outcome,[1],inactive
COP(=O)(NC(C)=O)SC (configuration not stated),outcome,[1],inactive
same,outcome,[6],inactive
CCOP(=O)(OCC)Oc1cc(C)nc(C(C)C)n1,outcome,[1],inactive
CCCCOC(=O)c1ccccc1C(=O)O,outcome,[1],inactive
C#CCC1=C(C)C(OC(=O)C2C(C=C(C)C)C2(C)C)CC1=O (configuration not stated),outcome,[1],inactive
same,AC50,[2],20 µM (active)
CNC(=O)ON=C(C)SC,outcome,[1],inactive
CCC(=O)Nc1ccc(Cl)c(Cl)c1,AC50,[1],15.6 µM (active)
same,AC50,[5],8.41 µM (active)
same,AC50,[2],9.5 µM (active)
CC(C1CC1)C(O)(Cn1cncn1)c1ccc(Cl)cc1 (configuration not stated),outcome,[1],inactive
CCCOCC(=Nc1ccc(Cl)cc1C(F)(F)F)n1ccnc1,AC50,[1],8.63 µM (active)
same,outcome,[7],inactive
same,AC50,[2],0.807 µM (active)
same,outcome,[4],inactive
CC[C@H](C)[C@H]1O[C@]2(C=C[C@@H]1C)C[C@@H]1C[C@@H](C/C=C(\C)[C@@H](O[C@H]3C[C@H](OC)[C@@H](O[C@H]4C[C@H](OC)[C@@H](NC)[C@H](C)O4)[C@H](C)O3)[C@@H](C)/C=C/C=C3\CO[C@@H]4[C@H](O)C(C)=C[C@@H](C(=O)O1)[C@]34O)O2,AC50,[8],16.4 µM (active)
same,AC50,[7],0.00229 µM (active)
same,AC50,[4],10 µM (active)
CCCCSP(=O)(SCCCC)SCCCC,AC50,[1],17.9 µM (active)
same,outcome,[7],inactive
same,AC50,[2],3.75 µM (active)
S=C1NCCN1,outcome,[1],inactive
CNc1cnn(-c2cccc(C(F)(F)F)c2)c(=O)c1Cl,outcome,[3],inactive
same,AC50,[1],5.75 µM (active)
same,AC50,[2],4.99 µM (active)
CN(C)[C@@H]1C(=O)C(C(N)=O)=C(O)[C@@]2(O)C(=O)C3=C(O)c4c(O)cccc4[C@@](C)(O)[C@H]3[C@H](O)[C@@H]12,AC50,[1],12.9 µM (active)
same,outcome,[2],inactive
COc1ccc(C(=CC(=O)N2CCOCC2)c2ccc(Cl)cc2)cc1OC,outcome,[1],inactive
same,AC50,[5],1.79 µM (active)
same,outcome,[2],inactive
same,outcome,[4],inactive
Nc1c(Cl)cc([N+](=O)[O-])cc1Cl,outcome,[1],inactive
CCc1cccc(CC)c1N(COC)C(=O)CCl,outcome,[8],inactive
same,AC50,[1],11.1 µM (active)
same,AC50,[2],5.18 µM (active)
FC(F)C(F)(F)OCC(Cn1cncn1)c1ccc(Cl)cc1Cl (configuration not stated),AC50,[1],19.4 µM (active)
same,AC50,[7],19.9 µM (active)
same,AC50,[2],5.37 µM (active)
same,AC50,[4],7.26 µM (active)
same,outcome,[9],inactive
CCOP(=S)(OCC)Oc1ccc([N+](=O)[O-])cc1,outcome,[1],inactive
same,AC50,[2],3.61 µM (active)
CCOP(=S)(OCC)SCCSCC,outcome,[1],inactive
same,AC50,[2],17.9 µM (active)
CCOP(=S)(OCC)Oc1ccc2c(C)c(Cl)c(=O)oc2c1,AC50,[1],3.86 µM (active)
same,AC50,[2],0.541 µM (active)
C#CC(C)(C)NC(=O)c1cc(Cl)cc(Cl)c1,AC50,[1],1.47 µM (active)
same,AC50,[2],0.19 µM (active)
CCCSP(=O)(OCC)Oc1ccc(Br)cc1Cl (configuration not stated),AC50,[1],3.16 µM (active)
same,AC50,[2],0.28 µM (active)
CC1(C(=O)Nc2ccc(O)c(Cl)c2Cl)CCCCC1,AC50,[1],1.78 µM (active)
same,AC50,[2],0.47 µM (active)
CSc1nc(NC(C)C)nc(NC(C)C)n1,AC50,[7],6.4 µM (active)
CCC(CC)Nc1c([N+](=O)[O-])cc(C)c(C)c1[N+](=O)[O-],outcome,[1],inactive
same,outcome,[2],inactive
CC(C)N(C(=O)SCC(Cl)=C(Cl)Cl)C(C)C,AC50,[2],45.6 µM (active)
CCOP(=S)(Oc1cnc(C(C)(C)C)nc1)OC(C)C (configuration not stated),outcome,[1],inactive
same,outcome,[2],inactive
C[Si](Cn1cncn1)(c1ccc(F)cc1)c1ccc(F)cc1,AC50,[1],25 µM (active)
same,outcome,[2],inactive
CCOC(=O)CC(SP(=O)(OC)OC)C(=O)OCC (configuration not stated),outcome,[1],inactive
same,AC50,[2],19.7 µM (active)
CCOP(=S)(OCC)Oc1cc(C)nc(C(C)C)n1,outcome,[1],inactive
same,AC50,[2],1.3 µM (active)
C[N+]1(C)CCCCC1,outcome,[2],inactive
CNC(=O)ON=C(SC)C(=O)N(C)C,outcome,[1],inactive
same,outcome,[2],inactive
Cc1cc(C2CC2)nc(Nc2ccccc2)n1,AC50,[1],25 µM (active)
same,AC50,[2],7.55 µM (active)
CN(C)C(=O)Nc1cccc(C(F)(F)F)c1,AC50,[1],17.9 µM (active)
same,AC50,[2],10.8 µM (active)
same,outcome,[10],inactive
same,outcome,[9],inactive
CC1=NNC(=O)N(/N=C/c2cccnc2)C1,outcome,[1],inactive
same,outcome,[4],inactive
CON=C(C(=O)OC)c1ccccc1CON=C(C)c1cccc(C(F)(F)F)c1,AC50,[1],1.06 µM (active)
same,AC50,[2],0.612 µM (active)
O=[N+]([O-])c1cc(C(F)(F)F)c(Cl)c([N+](=O)[O-])c1Nc1ncc(C(F)(F)F)cc1Cl,outcome,[7],inactive
CCC(=NOC/C=C/Cl)C1=C(O)CC(C2CCOCC2)CC1=O (configuration not stated),outcome,[1],inactive
same,outcome,[2],inactive
CC(C)=CC1C(C(=O)OCN2C(=O)C3=C(CCCC3)C2=O)C1(C)C (configuration not stated),AC50,[1],13.5 µM (active)
same,outcome,[2],inactive
CCc1cccc(C)c1N(C(=O)CCl)C(C)COC (configuration not stated),AC50,[1],9.23 µM (active)
same,AC50,[2],8.9 µM (active)
